Lassa entry inh – inhibitors of Lassa virus binding or cell entry; Potency, µM (series often up to 37.9 µM), inactives show top-dose activity change, negative = inhibition, hits mostly inhibitors; AID 540256; hit rate 1.2% among 300,000; Lassa virus pseudotype entry inhibition, cell reporter; calls by dose curve; tested in HEK293 cells; note: potency is the fitted concentration of half-maximal effect; nearly all actives have a fitted effect of over 50% in size
FMDV antiviral – blocks foot and mouth disease virus; FMDV antiviral cell-based qHTS; Potency, µM (doses to about 57.9 µM), without a hit: at the highest dose activity change, negative = inhibition, hits mostly inhibitors; hit rate 1.2% among 410,000; calls by dose curve; tested in HEK293T cells; note: read-out not given here; potency is the fitted concentration of half-maximal effect; nearly all actives have a fitted effect of over 45% in size
HCMV antiviral – inhibitors of human cytomegalovirus; hit rate 4.5% among 410,000; HFF cells, HCMV-luciferase reporter, 72 h; stronger effect = lower value; AID 1259415; activity change, negative = inhibition, % at 57.5 µM; in the data active = activity change below about -60%; inconclusive = no clear call, values can overlap the other calls; inactive = above about -39%
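Human foreskin fibroblasts infected with luciferase-reporter HCMV at MOI 1 PFU/cell, compounds at two doses. Luciferase measured 72 h post infection; normalized to buffer-only basal and Salinomycin (10uM) controls.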
VACV Venus inh – vaccinia inhibition (Venus reporter). AID 720580. Vaccinia virus Venus reporter expression, fluorescence. Potency, µM (top dose mostly 36.5 µM), without a hit: at the top dose activity change, negative = inhibition, most hits filed as inhibitors. hit rate 0.46% among 330,000; calls by dose curve; tested in A549 cells; note: potency is the fitted concentration of half-maximal effect; nearly all actives have a fitted effect of over 30% in size
VACV mCherry inh – inhibitors of vaccinia virus infection (mCherry reporter signal); hit rate 0.63% among 310,000; Vaccinia virus mCherry reporter infection, fluorescence; Potency, µM (doses to about 36.5 µM), inactives show top-dose activity change, negative = inhibition, hits mostly inhibitors; calls by dose curve; tested in A549 cells; note: potency is the fitted concentration of half-maximal effect; nearly all actives have a fitted effect of over 35% in size
Marburg entry inh – blocks Marburg virus binding to or entry into cells; Marburg virus pseudotyped entry inhibition, cell reporter; Potency, µM (series often up to 37.8 µM), inactives show at the top dose activity change, negative = inhibition, hits mostly inhibitors; hit rate 1.8% among 300,000; AID 540276; calls by dose curve; tested in HEK293 cells; note: potency is the fitted concentration of half-maximal effect
* = called active by the depositor; i = inactive; ? = inconclusive; . = not tested or not shown; ! = not confirmed by another sample; [ ] = remark or other dose. Only some compounds are listed: those with a hit (about 6.5% of all), similar ones and a draw of the others. % is set by controls: 0 for no effect and ±100 for the full control effect.

SMILES	Lassa entry inh	FMDV antiviral	HCMV antiviral	VACV Venus inh	VACV mCherry inh	Marburg entry inh
CC(C)(C)S(=O)N1CCC[C@@H]1c1noc2cc3ccccc3cc12 (some centres undefined)	.	.	-8.4	.	.	.
Cc1ccc(Cl)cc1N1CCN(C(=O)C2CCCN(Cc3nc(-c4cccc(Cl)c4)oc3C)C2)CC1 (centres undefined)	-5.1%[46.1 µM]	?	-69.2*	-9.0%	i	-17.8%[46.1 µM]
CCC(=O)N[C@@H]1c2ccccc2C2(CCN(Cc3ccccn3)CC2)[C@H]1OC	.	-14.5%	.	-8.6%	i	.
O=C(N/N=C/c1ccncc1)c1ccc(OCc2ccccc2)cc1	.	-13.6%	-61.6*	.	.	.
S=C(Nc1cccc(Cl)c1)N1CCN(c2ccccn2)CC1	.	-9.7%	-34.0	.	.	.
CCOc1ccc(C(=O)CCC(=O)N2CCN(c3ccccc3O)CC2)cc1	?	35.5µM*	-20.9	-12.3%	-1.3%	?
O=C1c2ccccc2C(=O)C1c1ccc(O)cc1	-23.6%[46.1 µM]	3.8%	-61.4*	11.7%	-6.5%	8.9%[46.1 µM]
Cc1ccc(NC(=O)Cn2c(=O)oc3ccccc32)c(C)c1	-13.7%	-20.1%	1.4	-4.7%	-14.0%	-8.7%
Cc1ccc(-n2nnnc2CNC(=O)c2cc(C(F)(F)F)cc(C(F)(F)F)c2)cc1C	-10.9%[46.1 µM]	?	-1.8	-15.9%	-12.1%	.
C#CC(=O)N(c1cc(OC)ccc1OC)C(C(=O)NC1CCCC1)c1cccs1 (centres undefined)	3.55µM*	?	.	10µM*	11.2µM*	2µM*
Cc1sc2nc(CN3CCOCC3)[nH]c(=O)c2c1-c1ccccc1	-3.2%	-15.1%	-28.4	-7.7%	-0.7%	?
CN(C)NC(=S)NC1CC2CCC1C2 (centres undefined)	.	3.4%	-61.1*	.	.	.
CCOc1cc(C(=O)CSc2nnc(CNc3ccc(Cl)cc3)o2)ccc1NC(=O)CC	?	?	-87.2*	12.6µM*	?	?
Cc1cccc(NC(=O)CCC(=O)N/N=C/c2ccc(O)cc2O)c1	?	-10.7%	100.0	-9.3%	6.31µM*	?
CCOC(=O)C1CCCN(C(=S)Nc2ccc(F)cc2)C1 (centres undefined)	-8.2%	20.1%	-29.2	-0.5%	-1.3%	0.7%[14.2 µM]
Cc1ccc(C)c(CSc2nnc(-c3cccs3)n2Cc2ccco2)c1	1.7%	?	?	.	.	?
c1csc(CCNc2ncnc3sc4c(c23)CCC4)c1	.	12.6µM*	-88.9*	?	-25.3%	.
COc1ccc(NS(=O)(=O)c2cc(NC(=O)CCc3ccccc3)ccc2N2CCOCC2)cc1	-23.2%	59.8%	-19.0	-16.8%	-26.4%	?
CCc1ccc(NC(=O)C2=CC(c3cccs3)=NS(=O)(=O)N2C)cc1	-17.9%[46.1 µM]	-17.2%	-74.6*!	-13.1%	?	-19.0%[46.1 µM]
Cc1ccc(NC(=O)c2cc(S(=O)(=O)N3CCCCC3)cs2)cc1	20.6µM*	.	-81.2*	?	-28.4%	-28.7%
COc1ccccc1N1CCN(C(=O)C(C)N(c2ccc(C)c(C)c2)S(C)(=O)=O)CC1 (centres undefined)	-17.7%	35.5µM*	-15.1	-22.6%	.	-27.6%
O=C(NCCc1ccc(Cl)cc1)c1ccc(CS(=O)(=O)Cc2ccccc2F)o1	?	39.8µM*	-37.5	-10.3%	-20.9%	.
COC(=O)C1=C(C)NC(C)=C(C(=O)OC(C)(C)CN(C)CCC(c2ccccc2)c2ccccc2)C1c1cccc([N+](=O)[O-])c1 (centres undefined)	8.2µM*	.	.	.	.	?
CN(C)CC(C(=O)Cc1ccccc1)c1ccccc1 (centres undefined)	-0.8%[46.1 µM]	28.2µM*	-96.5*	?	-22.9%	?
O=c1c2cc3c(cc2n(Cc2ccccc2)c(=O)n1Cc1nc(-c2ccccc2)no1)OCO3	-3.1%[46.1 µM]	?	-12.4	1.6%	-7.2%	.
SMILES	Lassa entry inh	FMDV antiviral	HCMV antiviral	VACV Venus inh	VACV mCherry inh	Marburg entry inh
CCN(c1cccc(C)c1)S(=O)(=O)c1ccc2c(c1)N(C(C)=O)CCS2	?	-16.0%	-69.6*	-1.9%	0.9%	?
Cc1ccc(C)c(N2CCN(C(=O)C3CCCN(c4ncnc5c4nc4n5CCCCC4)C3)CC2)c1 (centres undefined)	.	?	-69.0*	.	.	.
O=C(O)c1ccc(N/N=C/c2ccc(-c3ccc(Br)cc3)o2)cc1	?	1.7%	14.6	?	11.2µM*	?
Cc1cccc(C(=O)Nc2cccc(OCc3cc(=O)n4c(C)csc4n3)c2)c1	-0.8%[46.1 µM]	-4.7%	-12.5	-6.2%	-9.9%	-4.1%[46.1 µM]
COc1ccc(NC(=O)/C=C/c2c(Cl)nc3ccccn23)cc1	.	-3.0%	-61.8*	.	.	.
Cc1ccc(C(NC(=O)CN2C(=O)NC3(CCCC3)C2=O)c2ccccc2)cc1 (centres undefined)	.	-14.7%	-13.6	.	.	.
CCN(CC)c1ccc(CNc2nc3ccccc3n2CCN2CCOCC2)cc1	-21.7%[46.1 µM]	-25.8%	-26.4	-19.0%	-20.7%	11.2µM*
O=C(CSc1nnc(CNC(=O)C23CC4CC(CC(C4)C2)C3)n1-c1ccc(F)cc1)Nc1ccc(F)cc1	-18.1%	0.0%	-20.3	-25.2%	-9.2%	?
Cc1ccc(C)c(C(=O)COC(=O)c2n[nH]c3ccccc23)c1	?	58.4%	-60.7*	-14.6%	-24.3%	1.9%
CC(=O)c1c(C)[nH]c(C(=O)NC2CCSc3ccccc32)c1C (centres undefined)	?	-20.5%	?	-29.2%	-2.4%	?
COc1cc(S(=O)(=O)O)c(C)cc1N=Nc1c(O)ccc2cc(S(=O)(=O)O)ccc12	.	.	.	43.2%	26.2%	.
O=C(Cc1ccc(N2CCNC2=O)cc1)N1CCCC(Nc2cccc(F)c2)C1 (centres undefined)	.	-7.6%	-31.8	.	.	.
Cc1ccccc1Nc1c(-c2cccnc2)nc2ccccn12	.	-26.7%	?	-19.0%	?	.
CCCC1OC2CC3C4CCC5=CC(=O)C=CC5(C)C4C(O)CC3(C)[C@]2(C(=O)CO)O1 (some centres undefined)	.	7.3%	.	-21.0%	-5.9%	.
Cc1ccc(OCCn2cnc3c2c(=O)n(C)c(=O)n3C)cc1	-13.6%	?	-76.1*	-14.9%	i	-15.0%[46.1 µM]
COc1ccc(N=NC2=C(O)CC(C)(C)CC2=O)cc1	-5.0%	28.8%	-13.8	-12.9%	-12.4%	-25.4%[46.1 µM]
CCC(=O)C1=C(c2ccc(F)cc2)N(C(=O)CC)n2cnnc2S1	?	-5.9%	-81.7*	-4.4%[7.34 µM]	-12.9%[7.34 µM]	.
CNC(=O)Oc1ccc(-c2cn3cc(C)ccc3n2)cc1	0.316µM*	12.6µM*	-24.5	-10.4%	-28.8%	0.651µM*
CCOc1c(C(N)=O)c(-c2ccccc2)c2c(=O)[nH]c3ccccc3n12	-1.4%	-0.2%	-60.2*	-10.7%	.	-10.6%
C[C@@H]1NC(=O)/C(=C\c2ccccc2Br)NC1=O	?	13.1%	-101.6*	-9.2%	-10.7%	8.2%
O=C(c1ccc(Cl)c(S(=O)(=O)Nc2ccc(F)cc2)c1)N1CCN(c2ccccn2)CC1	?	-4.7%	-18.3	.	.	14.6µM*
CCOc1ccc(NC(=O)CN(C)C(=O)Cc2ccsc2)cc1OCC	.	-12.3%	-17.4	.	.	.
O=S1(=O)C=C(SCCN2CCCCC2)c2ccccc21	1.3%	0.9%	-19.6	-10.5%	-29.3%	-2.8%
CC(=O)c1c(C)[nH]c(C(=O)CN2C(=O)NC(CCc3ccccc3)C2=O)c1C (centres undefined)	.	-32.3%	0.0	.	.	.
O=C(O)C(Cc1cccs1)c1cccs1 (centres undefined)	?	-9.5%	12.2	-2.1%	-11.3%	0.1%[46.1 µM]

Bioassay records as filed in PubChem.
